Laboratory results published in PubChem BioAssay (NCI).
About 83,000 compounds went through this panel and 20% of them were active in at least one assay; those are over-represented in the sample as a whole.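 96-well plates, one dose, 48 hours. Percent growth reported; active if below 10.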 Unmarked numbers belong to inactive results. Activity calls are given as the source filed them.

Columns and labels:
Assay in all cases: NCI-60 one-dose screen, 48 h (100 = growth as untreated, 0 = no growth, -100 = all killed)
Conditions in all cases: 10 µM unless noted
[1] = tested on: NCI-H23 lung
[2] = tested on: NCI-H226 lung
[3] = tested on: NCI-H322M lung
[4] = tested on: HOP-62 NSCLC
[5] = tested on: NCI-H460 lung
[6] = tested on: HOP-92 NSCLC
[7] = tested on: NCI-H522 lung
[8] = tested on: A549/ATCC NSCLC
[9] = tested on: 786-0 renal
[10] = tested on: COLO 205 colon

| SMILES | growth [1] | growth [2] | growth [3] | growth [4] | growth [5] | growth [6] | growth [7] | growth [8] | growth [9] | growth [10] |
| --- | --- | --- | --- | --- | --- | --- | --- | --- | --- | --- |
| CC(=O)Oc1ccc(Nc2c3ccccc3nc3ccccc23)cc1 | 11.9% | -59.2% (active) | 19.9% | 11.2% | -26.5% (active) | -3.96% (active) | -69.7% (active) | -23.7% (active) | 16.5% | 3.96% (active) |
| Nc1nc2c(c3ncccc13)C(c1cccc(Br)c1)Cc1ncccc1-2 (stereo not given) | 39.5% | 72% | 41.6% | 20.3% | 10.6% | 67.2% | -12.4% (active) | 9.92% (active) | 21.3% | -36.1% (active) |
| CC1=C(NCCN2CCCC2)C(=O)c2c(OCc3cccc(Cl)c3)cccc2C1=O | 81.4% | 94.1% | 75.8% | 78.4% | 83.1% | 60.6% | 82.9% | 77.2% | 63.3% | 69.7% |
| CCCCCCCCCCCCCCCCCCSC1=CC(=O)C(OC)=C(OC)C1=O | 89.8% | 96.7% | 114% | 108% | 105% | 56.5% | 94.5% | 103% | 120% | 111% |
| CCCCCCCCCCCCCCCCCCNC(=O)[C@H]1CSC(c2ccc(OC)c(F)c2)N1 (stereo not given in full) | 36.9% | -68% (active) | 38.4% | -82.9% (active) | -67.8% (active) | 37.8% | 56.7% | 20.9% | 22.8% | 102% |
| CCN(CC)C12CCCCC1(C)C(C#N)(C#N)C(C#N)=C(N)O2 (stereo not given) | 101% | 95.6% | 91.3% | 98.8% | 114% | 83.8% | 105% | 106% | 108% | 140% |
| COc1ccc(/C(=C/c2ccc3ccccc3c2)c2nn[nH]n2)cc1OC | 31.5% | 81.1% | 40.1% | 27.8% | 14.1% | 5.89% (active) | -2.85% (active) | 25.4% | 40.4% | -2.4% (active) |
| COc1cccc(/C=C\C(=O)c2ccccc2)c1 | 86.7% | 76.7% | 85% | 87% | 78% | 87.6% | 81.2% | 92.4% | 74.4% | 90.1% |
| Cc1ccc(SCN2CCN(c3cccc(Cl)c3)CC2)cc1 | 94.4% | 80.9% | 88.7% | 114% | 98.4% | 89.7% | 96% | 106% | 94.8% | 115% |
| COc1ccc(N(Cc2cc(OC)c(OC)c(OC)c2)C2OC(=O)c3ccccc32)cc1 (stereo not given) | 36.7% | 67.2% | 52.4% | 28.1% | 10.4% | 51.3% | -17.2% (active) | 23.7% | 61.8% | -3.48% (active) |
| Cn1c2c(Cl)c(Cl)ccc2c2ccn3c(=O)c4ccccc4nc3c21 | 89% | 90.8% | 90.9% | 68% | 104% | 92.7% | 84.8% | 108% | 99.2% | 100% |
| COc1cnc2c(c1)C(=O)c1c-2n(CCCN2CCCC2)c(=O)c2cc([N+](=O)[O-])ccc12 | -7.75% (active) | -79.4% (active) | -11.9% (active) | -16.8% (active) | -60.1% (active) | 16.4% | -31% (active) | -44.8% (active) | -90.9% (active) | 2.24% (active) |
| Nc1cccc(NC(=O)C(=O)Nc2cccc(N)c2)c1 | 105% | 93.6% | 109% | 96.1% | 117% | 89.8% | 91.7% | 97.1% | 68.5% | 127% |
| CCCC(=O)Oc1ccc(/C(=C(/CC)Cc2ccccc2)c2ccc(OCCN3CCCC3)cc2)cc1 | 81.7% | 96% | 79.2% | 82.8% | 20.8% | 79.1% | 78.4% | 67.8% | 76.6% | -6.63% (active) |
| NC(=S)N/N=C/c1cc(-c2cccc(N)c2)ccn1 | 23.1% | 16.5% | 8.21% (active) | 5.98% (active) | 5.59% (active) | 39.7% | -17.3% (active) | 21.7% | 31.4% | 25.5% |
| CS(=O)(CCCCN=C=S)=NC(=O)c1c(F)c(F)c(F)c(F)c1F (stereo not given) | 96.7% | 99.6% | 108% | 111% | 88.4% | 107% | 57% | 80.3% | 89% | 89.4% |
| Oc1ccc2c(=S)cc(-c3ccc(Br)cc3)oc2c1O | -13.7% (active) | 90.5% | 10.5% | 28.7% | 3.24% (active) | -18.9% (active) | -27% (active) | 3.47% (active) | 28.1% | 103% |
| CCOc1ccc(Nc2nc(-c3c(C)nc4ncccn34)cs2)cc1 | 24.2% | 52.1% | 52.2% | 17.9% | 5.6% (active) | 18.2% | -6.3% (active) | 22.4% | 9.74% (active) | -60.8% (active) |
| CCCNc1nc(SC)nc(-c2cccc(N)c2)c1C#N | 93.2% | 93.9% | 95.8% | 78.8% | 101% | 80.5% | 92.9% | 104% | 102% | 119% |
| COC(=S)SCN(CSC(=S)OC)c1ccc(Cl)cc1 | 80% | 69.9% | 76.1% | 76.9% | 87% | 74.7% | 79.9% | 81.6% | 94.3% | 111% |
| CS(=O)(=O)c1c(Nc2ccccc2)n[nH]c1N | 105% | 105% | 103% | 109% | 110% | 85% | 100% | 95.9% | 96.7% | 105% |
| CC[C@H](Nc1ncnc(N)c1C(N)=O)c1nc2cccc(NCc3ccc(C(=O)NO)cc3)c2c(=O)n1-c1ccccc1 | 91.7% | 102% | 86.9% | 78% | 79.5% | 21.5% | 35.9% | 98.2% | 90.3% | 78.3% |
| NC(N)=Nc1ccc(S(=O)(=O)O)cc1 | 102% | 105% | 114% | 106% | 109% | 84.3% | 79.3% | 106% | 98.3% | 109% |
| COc1cc(NCCCCCN=C(N)NC(N)=NC(C)C)c2ncccc2c1 | -37.5% (active) | 71.2% | 50.7% | 57% | 55.7% | 32.5% | -16.1% (active) | 89.9% | 92.3% | -30.3% (active) |
| Cn1cc(-c2ccc(-c3cn(C)c4ncccc34)[nH]2)c2cccnc21 | 70.7% | 88.8% | 86.1% | 66.5% | 97.8% | -4.05% (active) | -77.3% (active) | 84.2% | 99% | -23.6% (active) |
| Cc1cc(N/N=C/c2nc(-c3ccc(Cl)cc3)oc2C)c2cc(Cl)ccc2n1 | 111% | 98.4% | 79.1% | 103% | -62.5% (active) | 69.5% | -1.87% (active) | 21.9% | -39.8% (active) | 83.7% |
| O=C1Nc2ccc(Br)cc2C12CC(c1ccccc1)=NN2 (stereo not given) | 58.7% | 57.3% | 35.2% | 51.6% | 18.1% | 58.2% | 20% | 31.6% | 46.8% | 30.5% |
